Measured values reported in ChEMBL document CHEMBL3988442, “University of Dundee, Small-Polar-MMV Screening Library” (2021).
Hit rate of the full screen: of about 48,000 compounds, about 13,000 (27%) showed an effect of 50% or more. This is one part of the list.

These molecules were tested on Wolbachia pipientis (assay: Anti-Wolbachia Cell-Based Screen). Settings: 5 µM.
Format: functional
Set-up: scale not given: in the data most compounds retested in dose-response had high values

SMILES | Percent Effect [%]
Cc1c(CN2CCCC2c2cncc(CN3CCCC3)n2)cnn1C (stereo not drawn) | 74.36
CC(=O)N(C)c1nc(Cn2nnnc2C(C)(C)C)cs1 | 75.49
COC(=O)c1sccc1S(=O)(=O)NCCC(O)c1ccoc1 (stereo not drawn) | 6.712
Cc1nccn1CCC(=O)N1CCC2(CCC(=O)N(CC3CC3)C2)CC1 | 117.2
Oc1nc(N2CCCC2)nc2c1CCN(Cc1cccnc1)CC2 | 121.5
O=C1OCCN1CCS(=O)(=O)c1cccc(Br)c1 | -18.91
O=C(NC1CC1)C1CCCN1c1ncnc2ccsc12 (stereo not drawn) | -11.59
CCCN1CCc2[nH]nc(C(=O)N3CCNC(=O)C3)c2C1.O=C(O)C(F)(F)F.O=C(O)C(F)(F)F | -12.08
CCC(Cn1ccc2[nH]c(=O)c(C#N)cc2c1=O)OC (stereo not drawn) | -23.91
CN(c1nccc(-c2cnc3sccn3c2=O)n1)C1CCCCC1 | 92.84
COCCN1CCC(c2cncc(-c3ccccc3C)n2)CC1 | 100.9
CN1CC2(CCCN(CCOCc3ccccc3)C2)OC1=O (stereo not drawn) | 96.52
COCC1COCCC12CCN(S(=O)(=O)c1ccccc1C)CC2 (stereo not drawn) | 121.7
Cc1cccc(NC(=O)CCC(=O)NCC(=O)c2ccccc2F)c1 | -5.456
c1cnc2c(c1)nc1n2[C@@H](CNC2CCOCC2)COC1 | -0.09884
CC(C)c1ncncc1C(=O)N1CCN(Cc2cscn2)CC1 | -5.142
CC(CO)N(C)C(=O)c1cn(-c2ccc(Br)cc2)cn1 (stereo not drawn) | -3.083
COc1cc2c(cc1C1CC(=O)NCc3nc(N(C)C)sc31)CCC2 (stereo not drawn) | -15.52
Cc1nnsc1CN1C[C@H]2CC[C@@H]1CN(Cc1ccccc1)C2 | 2.749
O=C(NS(=O)(=O)Cc1cc(-c2ccccc2)no1)C1CCOCC1 | -7.495
COc1ccc(CCC(=O)Nc2ccncc2C)cc1 | 3.309
CSC(CNS(=O)(=O)c1cnn(C)c1)c1cccc(Cl)c1 (stereo not drawn) | -0.2397
CCN(CC1CCOC1)C(=O)c1ccc(COc2ccccc2C#N)o1 (stereo not drawn) | 0.9785

SMILES | Percent Effect [%]
Cc1cnn(C2(C(=O)O)CCN(c3ccncc3F)CC2)c1 | 13.66
COc1ccc(SC(C)C(=O)N2CCC(NC(=O)C3CC3)CC2)cc1 (stereo not drawn) | -11.29
CC(=O)NC[C@H]1COCc2nc3c(C)cccc3n21 | 4.229
O=C(CO[C@@H]1CC[C@H]2[C@H]1OCCN2Cc1ccccn1)N1CCCC1.O=C(O)C(F)(F)F.O=C(O)C(F)(F)F | -4.207
CN(Cc1cncnc1)[C@H]1CN(C(=O)c2ccc[nH]2)[C@@H]2CCCO[C@@H]21 | 103.1
CC(C)Cn1cc(C(=O)NC2CCS(=O)(=O)C2)c2ccccc2c1=O (stereo not drawn) | 107.3
CCOc1nc2cnccc2n(CC(=O)NCc2ccco2)c1=O | 96.93
Cc1cc(=O)[nH]c(=O)n1Cc1ccccc1 | -6.606
CCc1nnc(CN(C)c2cc(C)nc3c(C)c(C)nn23)o1 | 7.383
CCn1cc(CN2CCCC(c3[nH]ncc3S(C)(=O)=O)C2)cn1 (stereo not drawn) | 1.783
CC1c2ncc(CNC(=O)C3CC3)n2CCN1Cc1ccsc1.O=C(O)C(F)(F)F (stereo not drawn) | 96.09
NC(=O)N1CCCN(CCc2nc(-c3cccc(Cl)c3)no2)CC1 | 5.099
COCCOCCNc1cncc(Br)c1 | -4.495
O=C(c1ccc(-n2cccn2)cc1Cl)N1CCCC(O)(CO)C1 (stereo not drawn) | -12.88
O=C(CS(=O)(=O)Cc1ccc(F)cc1)NCc1ccccc1F | -12.49
Cc1c[nH]nc1C1CCCN1Cc1ncc[nH]1.O=CO (stereo not drawn) | 85.61
Cc1ccc(CN(CCN(C)C)Cc2nc3ccccc3[nH]2)s1 | -0.2455
CN1CCCN(c2nccc(-c3c[nH]c4ccc(Br)cc34)n2)CC1 | 88.95
Cc1cc(O)cc2c(=O)oc(CC(C)O)cc12 (stereo not drawn) | -7.016
Cc1ccc(OCCN(C)S(=O)(=O)N2CCOCC2)cc1 | -11.92
Cc1ccsc1CN(C)C(=O)C1CCCN(C(N)=O)C1 (stereo not drawn) | 8.59
Cc1[nH]ncc1CCCNC(=O)N1CCN2CCCCC2C1 (stereo not drawn) | -2.363
O=C1O[C@@H]2CN(c3ncccn3)C[C@@H]2N1CCCc1ccc(F)cc1 | 0.8552

SMILES | Percent Effect [%]
CN(Cc1nc2ccsc2c(=O)[nH]1)CC1CCCCC1 | -1.437
CC(c1ccccc1F)N(CC(N)=O)C1CC1 (stereo not drawn) | 1.619
Cl.Cn1cnc2c(-c3ccccc3)nc(C3CCNCC3)cc21 | -35.46
NS(=O)(=O)c1cnn(-c2ccc(NC(=O)C3CCCCC3)cn2)c1 | -15.76
OCc1cc2ccccc2nc1NCC1(O)CCC1 | 2.986
Cc1noc(C(C)C)c1C(=O)NCc1ccc(N(C)C)c(F)c1 | 78.48
c1cc(CN2CCc3nc(N4CCOCC4)nc(NC4CC4)c3C2)co1 | 2.456
CNc1nc(CNC(=O)Nc2ccccc2-c2noc(C)n2)cs1 | 2.213
CC(C)n1[nH]c(=O)c2c1NC(=O)CC2c1ccc2ncccc2c1 (stereo not drawn) | 8.497
O=C(O)C(F)(F)F.O=C(O)C(F)(F)F.c1ccc(CN2CCOCC3(CCN(C4CCOCC4)C3)C2)cc1 (stereo not drawn) | -14.02
Cc1cc(C)c2c(N3CCN(C(=O)N4CCOCC4)CC3)ncnc2n1 | 86.86
CC(NC(=O)Nc1ccccc1CN1CCOCC1)c1nnc(N)s1 (stereo not drawn) | 1.041
CCCc1cc(C(=O)N2CCC3(CC2)CN(CCN(C)C)C(=O)O3)no1 | -10.71
Cc1ccc(F)c2c1CCCN2C(=O)Cc1c(C)nn(C)c1C | -7.331
COc1ccc(CN2CCC(C(N)=O)CC2)cc1SC(F)(F)F | 0.6878
Cc1nc2ccccc2n1Cc1cc(C(=O)N(C)C2CCOC2)n[nH]1 (stereo not drawn) | 98.82
Cn1ccnc1CNc1nccc(-c2ncnn2C)n1 | 23.33
COc1ncccc1C(=O)N1CC(c2nc(-c3ccccn3)no2)C1 | -3.614
Cc1nsc(NC(=O)NC2CCOCC2)n1 | 5.232
O=C(O)C(F)(F)F.O=C(O)C(F)(F)F.O=C(c1c[nH]cn1)N1CCCn2c(CN3CCCCC3)nnc2C1 | 0.5876
Cc1nc2c(c(N3CCCC(OCc4ccccn4)C3)n1)CCNCC2 (stereo not drawn) | 98.85
Cc1nn(C)c(Cl)c1C1CCCN1C(=O)c1cccn1C (stereo not drawn) | 113.6
